Pol iota inh: qHTS for Inhibitors of Polymerase Iota; Pol iota fluorescent replication assay, 10 min; 390,000 tested, 1% active; Potency, µM (highest dose often 115 µM), actives largely listed as inhibitors; DNA polymerase iota (Homo sapiens), Q9UNA4
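Fluorescent replication assay read twice, at 0 min and 10 min after adding 50 nM (final) substrate. Enzyme (10 nM) and compounds were first incubated 15 min at room temperature; enzyme-free buffer wells were negative controls.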
Pol kappa inh-1: qHTS for Inhibitors of Polymerase Kappa; 400,000 tested, 0.53% active; purified Pol kappa, fluorescent DNA synthesis assay, 10 min; Potency, µM (series often up to 107 µM), usual class: inhibitors
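Inhibition of 10 nM Pol kappa is measured by a fluorescent read-out at 0 and 10 min following addition of 50 nM substrate (final), with a 15-min room-temperature compound preincubation.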
WRN inhibitor: qHTS for Inhibitors of WRN Helicase; Bifunctional 3'-5' exonuclease/ATP-dependent helicase WRN (Homo sapiens), Q14191; WRN helicase unwinding, fluorescent forked duplex, kinetic; Potency, µM (doses to about 114 µM), usual class: inhibitors; 360,000 tested, 0.46% active; AID 651768, 2012; further: nearly all actives have a fitted effect of over 55% in size
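Enzyme (20 nM final) and test compound sit together 15 min at room temperature before substrate addition. Substrate is a single-forked duplex oligonucleotide (100 nM) labelled with fluorophore and quencher, with 2 mM ATP; helicase unwinding raises red fluorescence, read kinetically.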
Pol beta inh: qHTS Assay for Inhibitors of DNA Polymerase Beta | P06746 | Pol beta primer extension/strand displacement, fluorescence kinetic | Potency, µM (titrated, usually from 114 µM), actives largely listed as inhibitors | 340,000 tested, 1.3% active | AID 485314, 2010
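10 nM enzyme + cpd, 15 min RT; start with substrate 50 nM final; read 0 min and after 10 min RT. Corrected, normalized data; 4-parameter Hill curve fit.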
Pol eta inh-1: qHTS for Inhibitors of Polymerase Eta. Potency, µM (titrated, usually from 114 µM), usual class: inhibitors. 390,000 tested, 1.2% active. recombinant Pol eta, fluorescent DNA replication assay. DNA polymerase eta (Homo sapiens), Q9Y253. AID 588591, 2011
Target sequence (Q9Y253 whole entry, looked up): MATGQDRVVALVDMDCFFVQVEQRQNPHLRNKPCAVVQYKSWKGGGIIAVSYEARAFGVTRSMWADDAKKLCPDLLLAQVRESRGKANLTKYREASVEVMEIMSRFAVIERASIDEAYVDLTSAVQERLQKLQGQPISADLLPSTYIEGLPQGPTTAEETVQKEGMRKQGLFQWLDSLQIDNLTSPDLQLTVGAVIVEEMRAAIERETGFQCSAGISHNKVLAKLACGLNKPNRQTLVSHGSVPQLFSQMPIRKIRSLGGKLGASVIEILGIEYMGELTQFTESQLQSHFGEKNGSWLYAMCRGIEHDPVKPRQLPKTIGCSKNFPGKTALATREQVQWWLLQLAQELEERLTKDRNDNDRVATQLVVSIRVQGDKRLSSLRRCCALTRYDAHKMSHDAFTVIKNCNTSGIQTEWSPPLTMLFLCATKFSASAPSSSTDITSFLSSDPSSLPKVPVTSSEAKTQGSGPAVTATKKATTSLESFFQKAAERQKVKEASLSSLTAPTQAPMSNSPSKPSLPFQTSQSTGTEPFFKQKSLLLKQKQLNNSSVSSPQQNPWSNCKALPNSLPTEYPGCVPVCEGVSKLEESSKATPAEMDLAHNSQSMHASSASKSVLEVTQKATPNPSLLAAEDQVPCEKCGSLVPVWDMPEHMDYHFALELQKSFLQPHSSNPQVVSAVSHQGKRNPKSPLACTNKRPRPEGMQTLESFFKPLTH
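Pol eta (10 nM) was preincubated with compounds for 15 min at room temperature, after which fluorescent replication substrate (50 nM final) was added to start the reaction. Fluorescence was read kinetically at 0 and 10 min.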
FEN1 inhibitor: qHTS Assay for the Inhibitors of Human Flap endonuclease 1 (FEN1); 390,000 tested, 0.35% active; AID 588795, 2011; Potency, µM (highest dose often 114 µM), actives largely listed as inhibitors; Recombinant FEN1 flap cleavage, fluorescence, 15 min; P39748; further: nearly all actives have a fitted effect of over 65% in size
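Enzyme 10 nM, 15 min RT preincubation with compound; start with substrate 50 nM final; reads at 0 and 15 min; qHTS titration, four-parameter Hill fit.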
TbPGK inh: qHTS for inhibitors of Phosphogylcerate Kinase: Hit Validation Screen. TbPGK coupled GAPDH assay, Kinase-Glo luminescence. 500 tested, 79% active. shares compounds with Pol kappa inh-1. Potency, µM (doses to about 57.5 µM), usual class: inhibitors. AID 686980, 2013; further: nearly all actives have a fitted effect of over 65% in size
Pol iota confirm: qHTS for Inhibitors of Polymerase Iota: Confirmatory Assay for Cherry-picked Compounds. shares compounds with Pol kappa inh-1. Pol iota primer extension, TAMRA/BHQ fluorescence. Potency, µM, actives largely listed as inhibitors. 1,500 tested, 77% active. AID 720496, 2013
Pol kappa inh-2: qHTS for Inhibitors of Polymerase Kappa: Confirmatory Assay for Cherry-picked Compounds | shares compounds with Pol eta inh-1 | purified Pol-kappa, fluorescent strand-displacement substrate | Potency, µM, most hits filed as inhibitors | 920 tested, 76% active
Pol eta inh-2: qHTS for Inhibitors of Polymerase Eta: Confirmatory Assay for Cherry-picked Compounds; Potency, µM, usual class: inhibitors; shares compounds with Pol eta inh-1; Pol eta primer extension, TAMRA/BHQ fluorescence, 10 min; 2,600 tested, 64% active
Of the large screens only hits and unclear results are named; the others gave an inactive call (follow-up assays come after a bar, where shown). Rows were chosen to be rich in hits. Some 2.4% of all compounds tested hit in one or more screens of this group. The call rests on the fitted dose curve; in most records, active means well fitted curve in the direction sought with a large enough effect; inconclusive means small, poorly fitted or top-dose-only effect, or another doubt; inactive means no such curve, though single readings can be large; an effect the other way counts as inactive or inconclusive.

CC1=C/C(=C\c2ccc(Br)o2)C(=O)O1	Pol iota inh 10µM, Pol kappa inh-1 25µM, WRN inhibitor 20µM, Pol beta inh 6.3µM, Pol eta inh-1 2.2µM, FEN1 inhibitor inconclusive | TbPGK inh 3.7µM | Pol iota confirm 17 | Pol kappa inh-2 17 | Pol eta inh-2 11
CNc1ccc(/C=C2\C=Cc3ccccc32)cc1I	none (no result: WRN inhibitor, Pol beta inh, Pol eta inh-1)
NNc1ccc([N+](=O)[O-])c2[nH][nH]c(=O)c12	WRN inhibitor 20µM, Pol eta inh-1 2µM (no result: Pol iota inh, Pol kappa inh-1, Pol beta inh, FEN1 inhibitor) | TbPGK inh 2.6µM
O=C(NCCc1ccccc1)c1ccc(Cn2c(=O)c3cccn3c3cccnc32)cc1	none (no result: WRN inhibitor)
CC(=O)c1cccc(-n2c(=O)c3c4c(sc3n(Cc3ccccc3Cl)c2=O)CN(C(C)=O)CC4)c1	none (no result: WRN inhibitor)
Cc1ccccc1NS(=O)(=O)c1ccc(C(=O)N(C)CC(=O)Nc2ccccc2Br)cc1	none (no result: Pol beta inh)
Cc1sc2nc3n(c(=O)c2c1C)CCCS3	none
COc1ccc(/C=N/Nc2ncc(Br)cn2)c(OC)c1	WRN inhibitor inconclusive, Pol beta inh 4.5µM, Pol eta inh-1 28µM, FEN1 inhibitor inconclusive | Pol iota confirm 42 | Pol kappa inh-2 15
O=C1Nc2ccccc2C1=Nc1ccc(S(=O)(=O)Nc2nccs2)cc1	Pol iota inh 8.9µM, Pol kappa inh-1 inconclusive, WRN inhibitor 20µM, Pol eta inh-1 20µM, FEN1 inhibitor 50µM | TbPGK inh 18µM
Cc1cnc(C(=O)OCC(=O)Nc2ccc(Cl)cn2)cn1	none (no result: Pol beta inh)
O=C(Nc1ccc(-c2nc3ccc(NC(=O)c4cccs4)cc3[nH]2)cc1)c1cccs1	Pol iota inh 20µM, Pol kappa inh-1 inconclusive, Pol beta inh 10µM, Pol eta inh-1 inconclusive, FEN1 inhibitor inconclusive | Pol iota confirm 38 | Pol eta inh-2 67
NCC(O)c1ccc(O)c(O)c1 (stereo unspecified)	Pol iota inh 35.5µM, Pol kappa inh-1 7.52µM, Pol beta inh 35.5µM, Pol eta inh-1 inconclusive | Pol iota confirm 47.4 | Pol eta inh-2 inconclusive
Cc1nc2c(c(C)c1CCC(=O)N1CCN(c3ccccc3)CC1)c(=O)n(C)c(=O)n2C	none (no result: WRN inhibitor)
COc1ccc(C)cc1NC(=O)NCc1ccc2c(c1)CCN2C(=O)c1ccccc1	none (no result: WRN inhibitor)
N#CCC(=O)NN	none (no result: Pol iota inh, WRN inhibitor, Pol beta inh, Pol eta inh-1, FEN1 inhibitor)
O=C(COC(=O)Cc1cccc(C(F)(F)F)c1)NCc1ccco1	Pol iota inh inconclusive, Pol kappa inh-1 45µM, WRN inhibitor inconclusive, Pol eta inh-1 5µM (no result: Pol beta inh) | Pol iota confirm 60 | Pol kappa inh-2 24 | Pol eta inh-2 30
COc1ccc2[nH]c(=O)cc(C(=O)O)c2c1	Pol iota inh inconclusive, Pol kappa inh-1 inconclusive, Pol beta inh 18µM, Pol eta inh-1 14µM | Pol iota confirm inconclusive | Pol kappa inh-2 11 | Pol eta inh-2 27
COc1cccc(-c2ccc3nnc(SCC(=O)Nc4ccc(NC(C)=O)cc4)n3n2)c1	Pol iota inh inconclusive, WRN inhibitor inconclusive, Pol eta inh-1 inconclusive (no result: Pol beta inh) | Pol iota confirm inconclusive | Pol eta inh-2 inconclusive
CCOc1ccc(/C=N/NC(=O)c2[nH]ncc2Br)c(O)c1	none | TbPGK inh 18µM
COc1ccc(C(=O)OCC(=O)Nc2ncc([N+](=O)[O-])s2)cc1OC	Pol iota inh inconclusive, Pol kappa inh-1 22µM, WRN inhibitor 50µM, Pol eta inh-1 3.2µM, FEN1 inhibitor 35µM (no result: Pol beta inh) | TbPGK inh 18µM | Pol iota confirm 19 | Pol kappa inh-2 6.7 | Pol eta inh-2 inconclusive
COc1ccccc1N1CCN(C(=O)c2cnn(-c3cccc(Cl)c3)c2C2CCN(C(=O)OC(C)(C)C)CC2)CC1	none (no result: WRN inhibitor)
C=C(C)C(=O)Nc1cccc(C2=NOC3(C2)C[C@@H](C(N)=O)N(C(=O)/C=C/C=C/C)C3)c1 (stereo partly specified)	Pol iota inh 22µM, Pol kappa inh-1 28µM, WRN inhibitor inconclusive, Pol beta inh 2.5µM, Pol eta inh-1 3.2µM, FEN1 inhibitor inconclusive | TbPGK inh 0.73µM | Pol iota confirm inconclusive | Pol eta inh-2 17
CCOC(=O)C(Cc1ccnc2ccccc12)=NO	none (no result: Pol beta inh)

Compound activity as filed in PubChem BioAssay.
